# According to PubChem BioAssay (Tox21):
# Inconclusive results are not listed. Entries that show only a call come without a potency. The source made the active and inactive calls. Unless noted, calls follow the shape of the dose curve; as a rule, active = well fitted curve in the direction sought with a large enough effect in the repeat runs; inconclusive = weak or mixed curves; inactive = no such curve, though single readings can be large; an effect the other way counts as inactive or inconclusive.
# Assays:
# [1] = qHTS assay to identify small molecule antagonists of the sonic hedgehog signaling (Shh) pathway (AID 1259369; calls by dose curve; also: nearly all actives have a fitted effect of over 45% in size; also: potency is read from the fitted curve at half-maximal effect)
# Outline: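 Cells are plated and held 4hr at 37 C, compounds (DMSO) are pinned in, conditioned medium is added to stimulate the pathway, and after 24hr luciferase reagent is added for 30min before luminescence is read.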
# [2] = biological target: Estrogen receptor beta (Homo sapiens) (UniProt Q92731); assay: qHTS assay to identify small molecule agonists of the estrogen receptor beta (ER-beta) signaling pathway (AID 1259377; active = well fitted activation curve with a large enough effect in the signal ratio in the repeat runs, not every such curve was filed as active; the % refers to the signal ratio)
# Outline: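 ER-beta-UAS-bla HEK293T (GripTite) cells carrying a UAS-driven beta-lactamase reporter, in medium with 2% charcoal-stripped FBS, were exposed to compounds for 16 hr at 37C; LiveBLAzer B/G FRET substrate was then added and fluorescence read after 2 hours at room temperature.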
# [3] = biological target: Estrogen receptor beta (Homo sapiens) (UniProt Q92731); assay: qHTS assay to identify small molecule antagonists of the estrogen receptor beta (ER-beta) signaling pathway (AID 1259378; active = well fitted inhibition curve with a large enough effect in the signal ratio in the repeat runs, not every such curve was filed as active; the % refers to the signal ratio; also: potency is read from the fitted curve at half-maximal effect)
# Outline: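 ER-beta-UAS-bla HEK293T (GripTite) cells in 2% charcoal-stripped FBS medium were preincubated 6 hr at 37C, dosed with compound, then stimulated with 1 nM E2 (final) for 16 hr; beta-lactamase reporter read by B/G FRET fluorescence after 2 hr substrate loading.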
# [4] = qHTS assay to identify small molecule agonists of the androgen receptor (AR) signaling pathway in the presence of an antagonist - cell viability counter screen (AID 1259379); also: nearly all actives have a fitted effect of over 25% in size; also: potency is read from the fitted curve at half-maximal effect
# Outline: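 Cytotoxicity is assessed by CellTiter-Fluor in MDA-kb2 cells carrying an MMTV-driven luciferase reporter. Cells receive 3.0uM nilutamide plus compounds at 15 concentrations and incubate 16 hr at 37C without CO2 before fluorescence reading.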
# [5] = qHTS assay to identify small molecule agonists of the estrogen receptor beta (ER-beta) signaling pathway - cell viability counter screen (AID 1259380); also: nearly all actives have a fitted effect of over 30% in size; also: potency is read from the fitted curve at half-maximal effect
# Outline: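 Cytotoxicity is measured in parallel with the reporter screen: after 16 hr compound exposure at 37C and a 2 hr LiveBLAzer step, CellTiter-Glo is added to the same ER-beta-UAS-bla HEK293T wells and luminescence read after 30 min.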
# [6] = qHTS assay to identify small molecule antagonists of the estrogen receptor beta (ER-beta) signaling pathway - cell viability counter screen (AID 1259382); also: series mostly up to about 92 µM; nearly all actives have a fitted effect of over 55% in size
# Outline: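 Cytotoxicity counter screen multiplexed with the beta-lactamase antagonist assay: GripTite HEK293T ER-beta-bla cells were treated 16 hr with test chemicals in the presence of 1nM 17-beta-estradiol, and viability was measured by CellTiter-Glo.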
# [7] = biological target: Estrogen receptor (Homo sapiens) (UniProt P03372); assay: qHTS assay to identify small molecule agonists of the estrogen receptor alpha (ER-alpha) signaling pathway in the presence of an antagonist (AID 1259383; calls by dose curve; also: top concentration of the series differs between compounds; nearly all actives have a fitted effect of over 15% in size)
# Outline: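 Agonist-mode confirmation in the presence of the ER antagonist ICI-182,780 at 10.0nM final. Breast-derived VM7Luc4E2 reporter cells were exposed to compounds for 22hr, and ERE-driven luciferase was quantified by luminescence.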
# [8] = qHTS assay to identify small molecule agonists or antagonists of the thyroid stimulating hormone receptor (TSHR) signaling pathway - wild type cell line counter screen (AID 1259384; calls by dose curve)
# Outline: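 Wild-type HEK293 cells were plated 18 h at 37 C/5% CO2, pin-dosed with compound plus Ro20-1724 medium, held 30 min at room temperature, then given cAMP-d2 and anti-cAMP-cryptate; fluorescence was read after 1 h. Fifteen concentrations, triplicate.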
# [9] = biological target: Thyrotropin receptor (Homo sapiens) (UniProt P16473); assay: qHTS assay to identify small molecule antagonists of the thyroid stimulating hormone receptor (TSHR) signaling pathway (AID 1259385; calls by dose curve; also: nearly all actives have a fitted effect of over 20% in size)
# Outline: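 TSHR-HEK293 cells were plated and held 18 h at 37C/5% CO2, then given compound plus Ro20-1724 and stimulated with TSH at 1.5 ng/mL final. After 30 min at room temperature, cAMP was detected with cAMP-d2/anti-cAMP-cryptate (1 h) by fluorescence.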
# [10] = qHTS assay to identify small molecule agonists of the estrogen receptor alpha (ER-alpha) signaling pathway in the presence of an antagonist - cell viability counter screen (AID 1259386);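 also: cells exposed to compounds for 22 h at 37 °C before the viability read; nearly all actives have a fitted effect of over 30% in size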; also: potency is read from the fitted curve at half-maximal effect
# Outline: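 Cytotoxicity was measured in parallel with the ERE-luciferase agonist screen, in the same wells. The cells were VM7Luc4E2, which endogenously express ER-alpha, and treatment was with compounds plus 10.0nM ICI-182,780 for 22hr.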
# [11] = qHTS assay to identify small molecule antagonists of the progesterone receptor (PR) signaling pathway - cell viability counter screen (AID 1346798); also: series mostly up to about 92 µM; nearly all actives have a fitted effect of over 50% in size
# Outline: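 PR-UAS-bla HEK293T cells in medium with 2% charcoal-stripped FBS were treated with compounds plus R5020 for 16 hr at 37C. Cell viability was then read by CellTiter-Glo luminescence after 30 min at room temperature in the same wells.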
# [12] = qHTS assay to identify small molecule antagonists of the TGF-beta/Smad signaling pathway - cell viability counter screen (AID 1346824); also: nearly all actives have a fitted effect of over 50% in size
# Outline: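 SBE-bla HEK 293T cells were plated overnight at 37 C, then given compounds in DMSO plus TGF-beta1 (added as 0.25 ng/mL solution) for 5 hr. After the bla read, CellTiter-Glo was added to the same wells and luminescence read after 30 min at room temperature.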
# [13] = qHTS assay to identify small molecule agonists of the TGF-beta/Smad signaling pathway - cell viability counter screen (AID 1346829); also: top concentration of the series differs between compounds; nearly all actives have a fitted effect of over 45% in size
# Outline: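 Luminescence from CellTiter-Glo, read after a 30 min room-temperature incubation, gives cell viability of SBE-bla HEK 293T cells treated 5 hr with compounds at 37 C.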
# [14] = qHTS assay to identify small molecule agonists of the TGF-beta/Smad signaling pathway (AID 1346859; active = well fitted activation curve with a large enough effect in the signal ratio in the repeat runs, not every such curve was filed as active; the % refers to the signal ratio; also: series mostly up to about 77 µM)
# Outline: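 HEK 293T cells stably carrying a beta-lactamase reporter driven by the Smad binding element were seeded overnight, exposed to DMSO-dissolved compounds for 5 hr at 37 C, 5% CO2, then loaded with FRET substrate for 2 hr at room temperature.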
# [15] = biological target: Thyrotropin-releasing hormone receptor (Homo sapiens) (UniProt P34981); assay: qHTS assay to identify small molecule antagonists of the thyrotropin-releasing hormone receptor (TRHR) signaling pathway (AID 1346877; active = well fitted inhibition curve with a large enough effect in the repeat runs, not every such curve was filed as active; also: series mostly up to about 51 µM)
# Outline: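 Antagonism is measured as suppression of the calcium response to 1 nM TRH in TRHR-HEK293 cells that have been dye-loaded for 2 h at 37 °C after overnight plating. Each compound is tested at 15 concentrations in triplicate.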
# [16] = biological target: Thyrotropin-releasing hormone receptor (Homo sapiens) (UniProt P34981); assay: qHTS assay to identify small molecule agonists of the thyrotropin-releasing hormone receptor (TRHR) signaling pathway (AID 1346891; calls by dose curve; also: potency is read from the fitted curve at half-maximal effect; as to activation: series mostly up to about 58 µM)
# Outline: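 TRHR-expressing HEK293 cells were plated 18 h at 37 °C/5% CO2, loaded with calcium dye 2 h at 37 °C, then given compound in DMSO; fluorescence was read kinetically for 3 min at 1 s intervals.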
# [17] = biological target: Progesterone receptor (Homo sapiens) (UniProt P06401); assay: qHTS assay to identify small molecule agonists of the progesterone receptor (PR) signaling pathway (AID 1346784; calls by dose curve; also: nearly all actives have a fitted effect of over 30% in size)
# Outline: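 PR-UAS-bla HEK 293T cells carrying a UAS-driven beta-lactamase reporter were seeded in medium with 2% charcoal-stripped FBS, preincubated 6 hr at 37C, then exposed to compounds in DMSO for 16 hr; agonism was read by LiveBLAzer B/G FRET fluorescence.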
# [18] = qHTS assay to identify small molecule agonists of the progesterone receptor (PR) signaling pathway - cell viability counter screen (AID 1346799; calls by dose curve; also: nearly all actives have a fitted effect of over 45% in size; also: potency is read from the fitted curve at half-maximal effect)
# Outline: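 PR-UAS-bla HEK293T cells, 3,000 per well in medium with 2% charcoal-stripped FBS, were preincubated 6 hr at 37C, then exposed to compounds for 16 hr; viability was read as CellTiter-Glo luminescence after 30 min at room temperature.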
# [19] = biological target: Progesterone receptor (Homo sapiens) (UniProt P06401); assay: qHTS assay to identify small molecule antagonists of the progesterone receptor (PR) signaling pathway (AID 1346795; active = well fitted inhibition curve with a large enough effect in the signal ratio in the repeat runs, not every such curve was filed as active; the % refers to the signal ratio)
# Outline: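 PR-UAS-bla HEK293T cells carrying a UAS-driven beta-lactamase reporter were plated in medium with 2% charcoal-stripped FBS and rested 6 hr at 37C. Compounds were added with 1 nM R5020 (final) for 16 hr, then FRET substrate loaded 2 hr at room temperature.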
# [20] = biological target: Androgen receptor (Homo sapiens) (UniProt P10275); assay: qHTS assay to identify small molecule agonists of the androgen receptor (AR) signaling pathway in the presence of an antagonist (AID 1259381; calls by dose curve; also: nearly all actives have a fitted effect of over 15% in size)
# Outline: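 Agonist-mode confirmation screen: human MDA-kb2 cells stably expressing luciferase under an MMTV promoter bearing AR and GR response elements, co-treated with 3.0uM nilutamide (final). Luminescence measured after 16hr compound incubation.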
# Chain of Androgen receptor (Homo sapiens) (P10275 whole entry, looked up): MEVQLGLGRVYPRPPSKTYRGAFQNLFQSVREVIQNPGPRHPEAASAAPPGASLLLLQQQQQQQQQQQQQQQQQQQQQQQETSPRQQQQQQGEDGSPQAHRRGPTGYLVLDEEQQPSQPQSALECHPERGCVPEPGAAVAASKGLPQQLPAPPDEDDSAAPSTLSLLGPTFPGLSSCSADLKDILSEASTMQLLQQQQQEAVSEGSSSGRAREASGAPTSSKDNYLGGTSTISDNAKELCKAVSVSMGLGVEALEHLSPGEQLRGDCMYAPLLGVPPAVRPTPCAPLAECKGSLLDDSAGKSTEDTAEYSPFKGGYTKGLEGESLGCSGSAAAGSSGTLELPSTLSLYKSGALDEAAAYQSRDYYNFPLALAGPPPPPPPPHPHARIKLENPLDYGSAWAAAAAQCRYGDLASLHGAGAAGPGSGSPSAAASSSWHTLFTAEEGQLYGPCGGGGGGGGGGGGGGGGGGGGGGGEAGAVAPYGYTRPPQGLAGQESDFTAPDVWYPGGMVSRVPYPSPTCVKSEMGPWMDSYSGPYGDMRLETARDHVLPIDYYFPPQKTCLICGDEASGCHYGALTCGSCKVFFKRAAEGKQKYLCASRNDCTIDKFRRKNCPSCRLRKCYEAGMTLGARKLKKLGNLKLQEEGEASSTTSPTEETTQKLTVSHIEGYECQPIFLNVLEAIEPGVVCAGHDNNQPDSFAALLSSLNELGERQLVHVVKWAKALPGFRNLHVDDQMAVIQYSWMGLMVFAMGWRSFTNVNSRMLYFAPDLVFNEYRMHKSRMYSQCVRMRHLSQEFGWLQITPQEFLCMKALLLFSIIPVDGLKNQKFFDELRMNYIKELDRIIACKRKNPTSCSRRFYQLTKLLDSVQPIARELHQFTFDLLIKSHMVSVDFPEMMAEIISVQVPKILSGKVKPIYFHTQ
# Chain of Thyrotropin receptor (Homo sapiens) (P16473 whole entry, looked up): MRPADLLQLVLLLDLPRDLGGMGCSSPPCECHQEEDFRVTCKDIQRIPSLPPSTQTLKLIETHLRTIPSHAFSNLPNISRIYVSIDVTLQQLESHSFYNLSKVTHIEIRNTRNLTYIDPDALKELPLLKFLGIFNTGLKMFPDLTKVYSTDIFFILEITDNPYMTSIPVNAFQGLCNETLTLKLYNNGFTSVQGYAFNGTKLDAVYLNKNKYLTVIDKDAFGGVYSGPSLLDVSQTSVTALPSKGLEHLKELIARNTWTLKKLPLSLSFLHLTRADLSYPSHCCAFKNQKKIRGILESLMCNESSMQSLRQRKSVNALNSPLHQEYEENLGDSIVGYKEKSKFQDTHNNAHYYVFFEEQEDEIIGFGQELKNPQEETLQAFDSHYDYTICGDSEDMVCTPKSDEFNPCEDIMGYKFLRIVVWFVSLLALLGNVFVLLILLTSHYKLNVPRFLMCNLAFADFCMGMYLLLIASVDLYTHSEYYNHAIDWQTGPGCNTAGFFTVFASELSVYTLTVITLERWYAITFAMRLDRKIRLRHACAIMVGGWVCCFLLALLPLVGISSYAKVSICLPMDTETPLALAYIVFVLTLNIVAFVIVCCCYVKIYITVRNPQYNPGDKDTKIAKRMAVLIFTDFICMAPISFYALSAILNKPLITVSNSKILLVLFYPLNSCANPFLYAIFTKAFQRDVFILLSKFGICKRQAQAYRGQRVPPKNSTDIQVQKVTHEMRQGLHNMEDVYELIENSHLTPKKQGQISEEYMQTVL
# Chain of Estrogen receptor (Homo sapiens) (P03372 whole entry, looked up): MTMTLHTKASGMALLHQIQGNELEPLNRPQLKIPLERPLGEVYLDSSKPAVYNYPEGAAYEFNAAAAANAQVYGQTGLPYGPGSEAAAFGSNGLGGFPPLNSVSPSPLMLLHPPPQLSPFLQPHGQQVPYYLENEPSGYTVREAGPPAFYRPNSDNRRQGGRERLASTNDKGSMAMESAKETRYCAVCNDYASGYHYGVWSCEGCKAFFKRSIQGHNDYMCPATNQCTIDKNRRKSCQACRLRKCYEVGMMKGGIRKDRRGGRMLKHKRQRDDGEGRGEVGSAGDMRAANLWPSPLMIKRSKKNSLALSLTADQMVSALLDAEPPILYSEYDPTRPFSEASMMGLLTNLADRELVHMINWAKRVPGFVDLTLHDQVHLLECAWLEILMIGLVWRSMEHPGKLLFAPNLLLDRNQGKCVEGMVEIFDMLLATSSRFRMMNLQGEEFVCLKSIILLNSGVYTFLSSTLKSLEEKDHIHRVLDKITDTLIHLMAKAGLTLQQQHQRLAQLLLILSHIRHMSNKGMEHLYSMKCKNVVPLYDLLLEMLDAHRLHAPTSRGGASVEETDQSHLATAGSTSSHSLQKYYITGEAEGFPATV
# Chain of Thyrotropin-releasing hormone receptor (Homo sapiens) (P34981 whole entry, looked up): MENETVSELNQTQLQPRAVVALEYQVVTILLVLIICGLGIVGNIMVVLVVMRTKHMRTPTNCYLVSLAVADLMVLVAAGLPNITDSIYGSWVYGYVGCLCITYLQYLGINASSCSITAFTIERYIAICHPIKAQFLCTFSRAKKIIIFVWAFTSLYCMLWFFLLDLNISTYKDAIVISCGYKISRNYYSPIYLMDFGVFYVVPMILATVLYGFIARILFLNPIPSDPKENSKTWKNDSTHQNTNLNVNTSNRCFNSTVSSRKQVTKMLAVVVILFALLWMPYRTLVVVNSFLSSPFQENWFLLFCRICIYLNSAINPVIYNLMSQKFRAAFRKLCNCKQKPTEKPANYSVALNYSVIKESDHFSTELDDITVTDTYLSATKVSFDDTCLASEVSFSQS
# Chain of Progesterone receptor (Homo sapiens) (P06401 whole entry, looked up): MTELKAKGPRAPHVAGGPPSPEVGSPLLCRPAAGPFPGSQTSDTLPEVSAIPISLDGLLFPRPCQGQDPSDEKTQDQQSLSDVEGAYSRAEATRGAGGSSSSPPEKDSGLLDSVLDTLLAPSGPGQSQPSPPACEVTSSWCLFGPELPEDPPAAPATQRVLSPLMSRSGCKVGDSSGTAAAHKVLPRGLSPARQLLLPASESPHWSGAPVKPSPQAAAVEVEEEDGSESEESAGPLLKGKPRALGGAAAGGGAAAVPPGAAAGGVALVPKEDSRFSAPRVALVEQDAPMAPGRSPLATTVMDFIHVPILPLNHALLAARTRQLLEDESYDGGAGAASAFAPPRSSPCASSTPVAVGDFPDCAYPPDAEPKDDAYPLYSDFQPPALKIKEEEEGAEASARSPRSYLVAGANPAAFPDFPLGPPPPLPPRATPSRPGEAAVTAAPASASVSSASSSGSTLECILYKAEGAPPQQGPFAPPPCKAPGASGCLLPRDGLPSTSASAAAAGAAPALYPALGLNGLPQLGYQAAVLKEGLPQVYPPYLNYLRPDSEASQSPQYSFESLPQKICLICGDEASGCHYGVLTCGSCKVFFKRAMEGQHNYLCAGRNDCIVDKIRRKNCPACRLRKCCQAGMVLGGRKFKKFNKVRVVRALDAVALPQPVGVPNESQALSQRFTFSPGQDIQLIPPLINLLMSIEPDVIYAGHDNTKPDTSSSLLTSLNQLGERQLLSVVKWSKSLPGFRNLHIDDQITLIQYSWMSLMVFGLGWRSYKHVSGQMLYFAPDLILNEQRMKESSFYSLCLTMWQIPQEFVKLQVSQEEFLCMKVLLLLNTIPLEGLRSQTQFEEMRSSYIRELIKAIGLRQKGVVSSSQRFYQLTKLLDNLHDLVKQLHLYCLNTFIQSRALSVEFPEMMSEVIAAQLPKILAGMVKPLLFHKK
# Chain of Estrogen receptor beta (Homo sapiens) (Q92731 whole entry, looked up): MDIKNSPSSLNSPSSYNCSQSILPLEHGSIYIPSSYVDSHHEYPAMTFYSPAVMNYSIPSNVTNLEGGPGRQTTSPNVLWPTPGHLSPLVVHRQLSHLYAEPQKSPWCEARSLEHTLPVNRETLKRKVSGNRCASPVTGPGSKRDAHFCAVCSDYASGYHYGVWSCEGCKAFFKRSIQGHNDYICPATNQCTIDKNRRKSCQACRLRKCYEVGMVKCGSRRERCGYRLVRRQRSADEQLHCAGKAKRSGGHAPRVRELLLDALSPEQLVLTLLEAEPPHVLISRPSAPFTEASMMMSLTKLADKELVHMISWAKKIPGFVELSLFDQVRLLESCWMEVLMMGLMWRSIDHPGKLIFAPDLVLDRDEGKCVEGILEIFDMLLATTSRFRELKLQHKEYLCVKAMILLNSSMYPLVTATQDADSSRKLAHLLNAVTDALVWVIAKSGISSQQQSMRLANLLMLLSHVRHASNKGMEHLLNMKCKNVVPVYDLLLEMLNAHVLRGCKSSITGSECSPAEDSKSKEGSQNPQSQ
Compound,Potency [1],Potency [2],Potency [3],Potency [4],Potency [5],Potency [6],Potency [7],Potency [8],Potency [9],Potency [10],Potency [11],Potency [12],Potency [13],outcome [14],Potency [15],Potency [16],Potency [17],Potency [18],Potency [19],Potency [20]
CCN(CC)CCN1C(=O)CN=C(c2ccccc2F)c2cc(Cl)ccc21,inactive,inactive,inactive,inactive,inactive,inactive,inactive,inactive,inactive,inactive,inactive,inactive,inactive,inactive,inactive,inactive,–,–,–,–
N#Cc1ccc(N(CC(N)=O)CC(F)(F)F)cc1C(F)(F)F,inactive,inactive,inactive,inactive,inactive,inactive,inactive,–,inactive,inactive,–,inactive,–,inactive,inactive,inactive,inactive,inactive,–,–
NC(=O)C(Cl)Cl,inactive,inactive,inactive,inactive,inactive,inactive,–,–,–,inactive,inactive,inactive,inactive,inactive,inactive,inactive,inactive,inactive,inactive,–
O=Cc1ccccc1,inactive,inactive,inactive,inactive,inactive,inactive,–,inactive,inactive,inactive,inactive,inactive,inactive,inactive,inactive,inactive,inactive,–,inactive,–
OCC(Br)CBr (stereo not drawn),inactive,inactive,inactive,inactive,inactive,inactive,inactive,–,inactive,inactive,inactive,inactive,inactive,inactive,–,–,inactive,inactive,inactive,–
CNC(=O)/C=C(\C)OP(=O)(OC)OC,inactive,inactive,inactive,inactive,inactive,inactive,inactive,inactive,inactive,inactive,inactive,inactive,–,inactive,inactive,inactive,inactive,–,inactive,–
Nc1ccccc1-c1ccccc1,inactive,inactive,inactive,inactive,48.3 µM (active),inactive,inactive,–,inactive,inactive,–,inactive,inactive,inactive,inactive,inactive,inactive,30.5 µM (active),–,–
O=C(N[C@@H]1N=C(c2ccccc2F)c2cccc3c2N(CC3)C1=O)c1cc2ccccc2[nH]1,inactive,inactive,inactive,inactive,inactive,inactive,–,inactive,inactive,inactive,–,inactive,inactive,inactive,–,12 µM (active),–,inactive,–,–
O=C(NC(=O)c1ccccc1Cl)Nc1ccc(OC(F)(F)F)cc1,inactive,inactive,inactive,inactive,inactive,inactive,–,–,inactive,–,–,inactive,inactive,inactive,–,–,inactive,–,–,inactive
Clc1ccc(C2(Cn3cncn3)OCCO2)c(Cl)c1,inactive,inactive,inactive,inactive,inactive,inactive,inactive,inactive,inactive,–,–,inactive,–,inactive,inactive,inactive,inactive,–,–,–
O=NN(CCO)CCO,inactive,inactive,inactive,inactive,inactive,inactive,inactive,inactive,inactive,–,inactive,inactive,inactive,inactive,–,–,inactive,–,inactive,inactive
CC1(C)[C@H](/C=C2\CCSC2=O)[C@@H]1C(=O)OCc1coc(Cc2ccccc2)c1,12.2 µM (active),inactive,inactive,inactive,inactive,inactive,inactive,inactive,–,inactive,–,inactive,inactive,inactive,inactive,inactive,inactive,–,–,–
CC(C)=CC1C(C(=O)OC(C#N)c2cccc(Oc3ccccc3)c2)C1(C)C (stereo not drawn),inactive,inactive,inactive,inactive,inactive,inactive,–,inactive,inactive,inactive,inactive,inactive,inactive,inactive,–,inactive,inactive,inactive,–,inactive
CN(C)c1ccc(N)cc1,13.4 µM (active),inactive,23.7 µM (active),59.6 µM (active),11.9 µM (active),–,inactive,–,–,53.2 µM (active),inactive,inactive,–,inactive,inactive,inactive,–,–,–,inactive
Cc1cnc2c(C(=O)O)c(Cl)ccc2c1,inactive,inactive,inactive,inactive,inactive,inactive,inactive,–,–,inactive,inactive,inactive,inactive,inactive,–,inactive,inactive,inactive,inactive,–
COc1ccc2c(c1OC)C(=O)O[C@@H]2[C@H]1c2cc3c(cc2CCN1C)OCO3,inactive,inactive,inactive,inactive,inactive,inactive,–,inactive,inactive,6.05 µM (active),inactive,inactive,inactive,inactive,inactive,inactive,inactive,–,inactive,inactive
